Structures are written as SMILES. Several values for one entry are separate records, joined by “and”; a condition that tells them apart may be missing. Identical values can stand only once. Records with an inconclusive call do not appear. Where a call stands in place of a potency, no number is given. More than one record can exist for a structure, and the calls need not agree. Activity calls are given as the source filed them. Calls come from the whole dose curve; as a rule, active = well fitted inhibition curve with a large enough effect in the repeat runs; inconclusive = weak or mixed curves; inactive = no such curve, though single readings can be large or run the other way.

This is an account of results in PubChem BioAssay (Tox21).
Potency is the fitted concentration of half-maximal effect.

The nature of the test: qHTS assay to identify small molecule antagonists of the estrogen related receptor (ERR) signaling pathway from Tox21 library (AID 1224848). Note: nearly all actives have a fitted effect of over 50% in size. As to conditions: ERR reporter cell line, luciferase antagonist mode, 18 h; series mostly up to 92.4 µM. The source says: U.S. Tox21 Program National Center for Advancing Translational Sciences [NCATS] NIH Chemical Genomics Center [NCGC] U.S. Environmental Protection Agency [EPA] National Institutes of Environmental Health Sciences [NIEHS] National Toxicology Program [NTP] U.S. Food and Drug Administration [FDA] Tox21 Assay Overview: Estrogen related receptors (ERRs), the first orphan nuclear receptors discovered, play an important role in the control of cellular energy metabolism. ERRs are required for high-energy production in response to the environmental challenges. ERR-alpha was also identified as an adverse marker for breast cancer progression; ERR-alpha-positive tumors have a poor prognosis. To screen and to identify environmental compounds that perturb the ERR signaling pathways could provide valuable information for potential therapeutic or preventive measures in the treatment of metabolic disease. For identifying ERR antagonists, ERR cell line (provided by NTP) has been used to screen Tox21 10K library.
Tox21 Assay Protocol Summary: The ERR cells were dispensed at 2,000 cells/5 ul/well in 1536-well white plates using a Multidrop dispenser. After the assay plates were incubated at a 37 C/5% CO2 incubator for 6 hours, 23 nL of compounds dissolved in DMSO, positive and negative controls or DMSO only was transferred to the assay plate by a pin tool. The plates were incubated at 37 C for 18 hours. 4 ul/well of One-Glo reagent was added into the assay plates using a Flying Reagent Dispenser. After 30-minute incubation at room temperature, the luminescence intensity in the plates was measured using a ViewLux plate reader.
(In general: Quantitative high-throughput screening tests each substance at several concentrations.)
As to `O=Cc1ccc(Cl)cc1`, the Potency result was “inactive”.
On to `Nc1cc(Cl)c(-c2cc(Cl)c(N)cc2Cl)cc1Cl`, for which the Potency is 54.4 µM (active) and 61.1 µM (active).
For `CCN(CC)C(=O)Nc1ccc(OCC(O)CNC(C)(C)C)c(C(C)=O)c1` (stereo not given), the Potency result is “inactive”.
For `CO[Si](OC)(OC)c1ccccc1`, the Potency entry was “inactive”.
Still for that read-out and setting: the result for `[Cl][In]([Cl])[Cl]` reads 34.4 µM (active); that for `CCC(CO)(CO)COCC(CC)(CO)CO`, “inactive”.
Consider `c1cnc2cc3c(cc2n1)C1CNCC3C1`, for which the Potency result was “inactive”.
Still for that read-out and setting: the result for `CC(C)(O)CCC(C)(C)O` reads “inactive”; that for `CNC1(C)C2CCC(C2)C1(C)C` (stereo not given), “inactive”; that for `O=C(O)CCc1ccccc1`, “inactive”.
The same measure, in the same setting: the same measure for `C[N+]1([O-])CCOCC1`: “inactive”; for `CN(C)c1ccc(C(=C2C=CC(=[N+](C)C)C=C2)c2ccccc2)cc1`: 596 nM (active) [middle of 4 runs]; for `C1COC(NC(C2CC2)C2CC2)=N1`: “inactive”.
On the same count and under the same terms, the result for `CC(C)CCOC(=O)c1ccc(N(C)C)cc1` reads “inactive”; that for `O=C(Nc1ccccc1SSc1ccccc1NC(=O)c1ccccc1)c1ccccc1`, 24.5 µM (active) and 43.3 µM (active).
As for `CCCOC(=O)c1cc(O)c(O)c(O)c1`, the Potency was 48.3 µM (active) and 54.5 µM (active).
Same read-out and setting: the result for `COc1ccc(COC(C)=O)cc1` reads “inactive”.
Take `NC(Cc1ccc(Cl)cc1)C(=O)O` (stereo not given): the activity, negative = inhibition is -15% [at 0.349 µM] (inactive).
For the compound `C=C(C)C1CC=C(C)C(OC(C)=O)C1` (stereo not given), the Potency result is “inactive”.
Take `CC(C)(C)NCC(O)COc1ccccc1OCC1CCCO1` (stereo not given): the Potency result is “inactive”.
Same read-out and setting: the same measure for `CC(=O)CC(C)=O`: “inactive”; for `Cc1occc(=O)c1OC(=O)C(C)C`: “inactive”.
For `O=Nc1ccc(Nc2ccccc2)cc1`, the Potency entry was “inactive”.
On to `O=C1CC2(CCCC2)CC(=O)N1CCCCN1CCN(c2ncccn2)CC1`, for which the Potency is 30.6 µM (active) and inactive.
The same measure, in the same setting: the result for `Cc1cccc([N+](=O)[O-])c1C(=O)O` reads “inactive”; that for `Cc1c(O)cccc1C(=O)N[C@@H](CSc1ccccc1)[C@H](O)CN1C[C@H]2CCCC[C@H]2C[C@H]1C(=O)NC(C)(C)C`, 15 µM (active) and 18.8 µM (active).
The same measure, in the same setting: the same measure for `Oc1c(Cl)cc(Cl)c(Cl)c1Cc1c(O)c(Cl)cc(Cl)c1Cl`: 3.05 µM (active) and 2.73 µM (active) and 3.35 µM (active); for `O=C(O)c1cc(Cl)cc(Cl)c1`: “inactive”.
Same read-out and setting: the result for `CC1=C(C=O)C(C)(C)CC=C1` reads “inactive”; that for `NC(N)=NC(=O)Cc1c(Cl)cccc1Cl`, “inactive”; that for `COc1ccc(CCN2CCC(Nc3nc4ccccc4n3Cc3ccc(F)cc3)CC2)cc1`, 12.5 µM (active) and 26.6 µM (active).
On to `CC(C(O)c1ccc(O)cc1)N1CCC(Cc2ccccc2)CC1` (stereo not given), for which the Potency entry is “inactive”.
Take `CC(C)C(=O)c1c(C(C)C)nn2ccccc12`: the Potency entry was “inactive”.
On the same count and under the same terms, the same measure for `C=CS(=O)(=O)O`: “inactive”; for `C=CC(=O)OCCCCCCOC(=O)C=C`: “inactive”.
The same measure, in the same setting: the result for `N[C@@H]1CONC1=O` reads “inactive”; that for `CC(C)CCOCc1ccccc1`, “inactive”.
Still for that read-out and setting: the result for `CC[C@]1(O)C[C@@H]2CN(CCc3c([nH]c4ccccc34)[C@@](C(=O)OC)(c3cc4c(cc3OC)N(C)[C@H]3[C@@](O)(C(=O)OC)[C@H](OC(C)=O)[C@]5(CC)C=CCN6CC[C@]43[C@@H]65)C2)C1` reads 26.6 µM (active).
In the case of `Cc1ccc(S(=O)(=O)Oc2ccc(N=Nc3ccc(-c4ccc(N=Nc5c(O)ccc6cc(S(=O)(=O)O)cc(S(=O)(=O)O)c56)c(C)c4)cc3C)cc2)cc1`, the Potency is 27.4 µM (active).
On the same count and under the same terms, the same measure for `CCCCCC(=O)O[C@]1(C(C)=O)CC[C@H]2[C@@H]3CCC4=CC(=O)CC[C@]4(C)[C@H]3CC[C@@]21C`: 24.2 µM (active) and 7.5 µM (active).
